# Counter-ions that a name gives are not always drawn.
# System: Danio rerio larvae (5 dpf)
# Assay: habituation to 1-s acoustic pulses, difference vs DMSO (percentage points (treated minus DMSO)); higher = more of the behaviour than the DMSO vehicle control
# Details: 10 µM; exposure time: 3 h pre-incubation + 3 h imaging
# Procedure: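 5-dpf wild-type zebrafish larvae were imaged in 96-well plates. They were treated with 190 Tocris FDA-approved drugs at 10 µM (1 µl/ml DMSO) for 3 h before and 3 h during imaging at 28.5 °C, 48 larvae per drug. Automated image analysis gave % time moving and optomotor responses. Values are drug group mean minus DMSO vehicle mean (n=844), in percentage points, for 10 behaviours.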
row,Compound,habituation to 1-s acoustic pulses
1,COc1cccc2c1C(=O)c1c(O)c3c(c(O)c1C2=O)C[C@@](O)(C(=O)CO)C[C@@H]3O[C@H]1C[C@H](N)[C@H](O)[C@H](C)O1 [Doxorubicin hydrochloride],3.26
2,Cc1ccccc1C(=O)Nc1ccc(C(=O)N2CCCC(O)c3cc(Cl)ccc32)c(C)c1 (stereo not given) [Tolvaptan],1.17
3,Cc1ccc(N(CC2=NCCN2)c2cccc(O)c2)cc1 [Phentolamine Mesylate],5.8
4,CNS(=O)(=O)Cc1ccc2[nH]cc(CCN(C)C)c2c1 [Sumatriptan succinate],-0.62
5,CO[C@H]1/C=C/O[C@@]2(C)Oc3c(C)c(O)c4c(O)c(c5c(nc6cc(C)ccn65)c4c3C2=O)NC(=O)/C(C)=C\C=C\[C@H](C)[C@H](O)[C@@H](C)[C@@H](O)[C@@H](C)[C@H](OC(C)=O)[C@@H]1C [Rifaximin],-3.04
6,CCOC(=O)C1=C(COCCN)NC(C)=C(C(=O)OC)C1c1ccccc1Cl (stereo not given) [Amlodipine besylate],-2.17
7,COc1cc(N)c(Cl)cc1C(=O)NC1CCN(CCCOc2ccc(F)cc2)CC1OC (stereo not given) [Cisapride],6.52
8,CN/C(=N\CCSCc1nc[nH]c1C)NC#N [Cimetidine],5.48
9,COCCCOc1cc(C[C@@H](C[C@H](N)[C@@H](O)C[C@H](C(=O)NCC(C)(C)C(N)=O)C(C)C)C(C)C)ccc1OC [Aliskiren hemifumarate],7.12
10,CCCN(CCc1cccs1)[C@H]1CCc2c(O)cccc2C1 [Rotigotine hydrochloride],-12.9
11,COc1cc2ncnc(Nc3ccc(F)c(Cl)c3)c2cc1OCCCN1CCOCC1 [Iressa],0.91
12,C[C@H](Cc1cc2c(c(C(N)=O)c1)N(CCCO)CC2)NCCOc1ccccc1OCC(F)(F)F [Silodosin],7.97
13,COc1cc2nc(N3CCN(C(=O)c4ccco4)CC3)nc(N)c2cc1OC [Prazosin hydrochloride],0.4
14,COc1cc(Nc2c(C#N)cnc3cc(OCCCN4CCN(C)CC4)c(OC)cc23)c(Cl)cc1Cl [Bosutinib],0.4
15,OCc1cc(C(O)CNCCCCCCOCCCCc2ccccc2)ccc1O (stereo not given) [Salmeterol xinafoate],0.0601
16,CN1CC2c3ccccc3Oc3ccc(Cl)cc3C2C1 (stereo not given) [Asenapine maleate],-9.25
17,O=C(O)C[C@H](O)C[C@H](O)/C=C/c1c(C2CC2)nc2ccccc2c1-c1ccc(F)cc1 [Pitavastatin calcium],-6.74
18,CC1(C)O[C@@H]2[C@@H](CO[C@@]3(COS(N)(=O)=O)OC(C)(C)O[C@@H]23)O1 [Topiramate],-3.26
19,COc1ccc(Cl)cc1C(=O)NCCc1ccc(S(=O)(=O)NC(=O)NC2CCCCC2)cc1 [Glibenclamide],-1.87
20,COc1ccccc1Oc1c(NS(=O)(=O)c2ccc(C(C)(C)C)cc2)nc(-c2ncccn2)nc1OCCO [Bosentan],4.23

row,Compound,habituation to 1-s acoustic pulses
1,Cc1cccc(CN2CCN(C(c3ccccc3)c3ccc(Cl)cc3)CC2)c1 (stereo not given) [Meclizine dihydrochloride],-10.1
2,CCOc1cc(CC(=O)N[C@@H](CC(C)C)c2ccccc2N2CCCCC2)ccc1C(=O)O [Repaglinide],-8.43
3,OCCOCCN1CCN(C2=Nc3ccccc3Sc3ccccc32)CC1 [Quetiapine hemifumarate],-4.36
4,CCOc1nc2cccc(C(=O)O)c2n1Cc1ccc(-c2ccccc2-c2noc(=O)[nH]2)cc1 [Azilsartan],6.99
5,CC(=O)Oc1cc2c(s1)CCN(C(C(=O)C1CC1)c1ccccc1F)C2 (stereo not given) [Prasugrel],2.1
6,Clc1ccccc1C(c1ccccc1)(c1ccccc1)n1ccnc1 [Clotrimazole],-1.97
7,CCCCc1nc(Cl)c(CO)n1Cc1ccc(-c2ccccc2-c2nnn[nH]2)cc1 [Losartan potassium],0.91
8,CCCc1nn(C)c2c(=O)[nH]c(-c3cc(S(=O)(=O)N4CCN(C)CC4)ccc3OCC)nc12 [Sildenafil citrate],-2.79
9,CN(C)CCc1c[nH]c2ccc(Cn3cncn3)cc12 [Rizatriptan benzoate],-2.41
10,Cc1nnc(C(C)C)n1C1C[C@H]2CC[C@@H](C1)N2CC[C@H](NC(=O)C1CCC(F)(F)CC1)c1ccccc1 (stereo in doubt) [Maraviroc],2.48
11,CN(CCOc1ccc(NS(C)(=O)=O)cc1)CCc1ccc(NS(C)(=O)=O)cc1 [Dofetilide],5.42
12,C[C@H]1O[C@H](O[C@H]2[C@H](O)[C@@H](O)[C@@H](O[C@H]3[C@H](O)[C@@H](O)C(O)O[C@@H]3CO)O[C@@H]2CO)[C@H](O)[C@@H](O)[C@@H]1N[C@H]1C=C(CO)[C@@H](O)[C@H](O)[C@H]1O (stereo not given in full) [Acarbose],3.26
13,Clc1ccc(COC(Cn2ccnc2)c2ccc(Cl)cc2Cl)c(Cl)c1 (stereo not given) [Miconazole nitrate],-15.5
14,NC(=O)c1ncn([C@@H]2O[C@H](CO)[C@@H](O)[C@H]2O)n1 [Ribavirin],-1.17
15,Cc1ccsc1C(=CCCN1CCC[C@@H](C(=O)O)C1)c1sccc1C [Tiagabine hydrochloride],6.27
16,C=C1[C@H](CO)[C@@H](O)C[C@@H]1n1cnc2c(=O)[nH]c(N)nc21 [Entecavir],3.17
17,CCOC(=O)[C@H](CCc1ccccc1)N[C@@H](C)C(=O)N1[C@H](C(=O)O)C[C@@H]2CCC[C@@H]21 [Ramipril],-1.94
18,CCCc1nc2c(C)cc(-c3nc4ccccc4n3C)cc2n1Cc1ccc(-c2ccccc2C(=O)O)cc1 [Telmisartan],-0.195
19,CC(CCc1ccc(O)cc1)NCCc1ccc(O)c(O)c1 (stereo not given) [Dobutamine hydrochloride],1.34
20,CNC(=O)c1cc(Oc2ccc(NC(=O)Nc3ccc(Cl)c(C(F)(F)F)c3)cc2)ccn1 [Sorafenib],-8.29

# From the supplement of paper PMC9023506
